In ChEMBL document CHEMBL3988442, “University of Dundee, Small-Polar-MMV Screening Library” (2021):
For some assays here: Potency and affinity values are given separately.

Columns and labels:
Set-up in all cases: scale not given: direction of the effect not stated beside the values
[1] = target: Protein translocase subunit SecA (Escherichia coli (strain K12)) (UniProt P10408); assay: Assay to Identify E. coli SecA ATPase Inhibitors; format: functional; conditions: 30 µM
[2] = target: T1, Ubiquitin-activating enzyme e1, putative (Leishmania donovani (strain BPK282A1)) (UniProt E9BSI1); assay: Leishmania donovani Ubiquitin Activating Enzyme (LdE1); format: functional; conditions: 30 µM
T1 sequence (whole entry): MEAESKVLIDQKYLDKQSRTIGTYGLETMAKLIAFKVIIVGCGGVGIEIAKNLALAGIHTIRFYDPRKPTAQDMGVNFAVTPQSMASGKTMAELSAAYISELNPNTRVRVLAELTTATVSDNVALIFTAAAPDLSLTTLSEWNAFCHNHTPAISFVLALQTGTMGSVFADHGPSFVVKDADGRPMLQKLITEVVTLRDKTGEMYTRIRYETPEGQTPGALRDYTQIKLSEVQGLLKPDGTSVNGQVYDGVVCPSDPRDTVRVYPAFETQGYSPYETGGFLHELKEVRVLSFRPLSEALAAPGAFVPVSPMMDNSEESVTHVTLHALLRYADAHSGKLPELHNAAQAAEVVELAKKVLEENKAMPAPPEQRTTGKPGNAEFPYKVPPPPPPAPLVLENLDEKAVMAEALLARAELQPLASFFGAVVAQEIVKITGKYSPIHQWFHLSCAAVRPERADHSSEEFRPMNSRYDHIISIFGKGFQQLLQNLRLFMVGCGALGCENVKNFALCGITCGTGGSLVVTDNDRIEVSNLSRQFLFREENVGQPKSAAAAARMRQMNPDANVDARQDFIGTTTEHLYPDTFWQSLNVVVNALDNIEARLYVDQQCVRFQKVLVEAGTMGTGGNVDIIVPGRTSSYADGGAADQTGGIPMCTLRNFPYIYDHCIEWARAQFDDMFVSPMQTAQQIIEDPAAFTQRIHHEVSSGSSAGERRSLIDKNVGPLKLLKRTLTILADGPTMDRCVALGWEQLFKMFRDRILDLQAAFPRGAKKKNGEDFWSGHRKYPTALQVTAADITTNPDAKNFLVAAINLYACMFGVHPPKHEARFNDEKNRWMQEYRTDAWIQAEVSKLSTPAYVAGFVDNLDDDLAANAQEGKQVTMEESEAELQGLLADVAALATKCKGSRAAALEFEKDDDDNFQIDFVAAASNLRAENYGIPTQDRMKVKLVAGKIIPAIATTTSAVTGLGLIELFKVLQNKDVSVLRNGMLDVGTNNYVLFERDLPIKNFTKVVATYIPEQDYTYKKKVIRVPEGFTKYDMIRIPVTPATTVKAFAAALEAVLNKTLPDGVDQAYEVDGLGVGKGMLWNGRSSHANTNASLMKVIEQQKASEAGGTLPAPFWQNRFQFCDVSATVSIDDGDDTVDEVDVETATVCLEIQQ

[3] = target: Sialic acid-binding Ig-like lectin 9 (Homo sapiens) (UniProt Q9Y336); assay: Hs-Siglec9 ALPHAscreen SOP 20170721; conditions: 10 µM
[4] = system: Trypanosoma cruzi; assay: Trypanosoma cruzi phosphomannomutase and mannose-1-phosphate guanylyltransferase assay; format: functional; conditions: 10 µM
[5] = target: T2, Arginase-2, mitochondrial (Homo sapiens) (UniProt P78540); assay: in vitro enzyme assay to detect the production of urea directly proportional to the activity of Arginase II; format: functional; conditions: 33.3 µM; also: in the data most compounds retested in dose-response had high values
T2 sequence (whole entry): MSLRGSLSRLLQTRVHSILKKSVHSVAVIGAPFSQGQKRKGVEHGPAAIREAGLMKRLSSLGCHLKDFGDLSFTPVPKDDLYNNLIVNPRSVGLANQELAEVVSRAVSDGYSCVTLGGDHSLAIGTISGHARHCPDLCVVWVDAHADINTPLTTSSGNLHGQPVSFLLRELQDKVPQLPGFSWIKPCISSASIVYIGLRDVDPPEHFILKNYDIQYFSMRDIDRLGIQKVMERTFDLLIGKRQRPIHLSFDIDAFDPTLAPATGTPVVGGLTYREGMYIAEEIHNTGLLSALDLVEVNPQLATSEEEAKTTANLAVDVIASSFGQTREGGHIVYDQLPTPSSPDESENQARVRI

[6] = target: T3, Proteasome subunit beta (Trypanosoma cruzi) (UniProt O96673); assay: Trypanosoma cruzi proteasome chymotrypsin-like activity (TcProtChymo) assay.; also: in the data most compounds retested in dose-response had high values; format: functional; conditions: 9.37 µM
T3 sequence (whole entry): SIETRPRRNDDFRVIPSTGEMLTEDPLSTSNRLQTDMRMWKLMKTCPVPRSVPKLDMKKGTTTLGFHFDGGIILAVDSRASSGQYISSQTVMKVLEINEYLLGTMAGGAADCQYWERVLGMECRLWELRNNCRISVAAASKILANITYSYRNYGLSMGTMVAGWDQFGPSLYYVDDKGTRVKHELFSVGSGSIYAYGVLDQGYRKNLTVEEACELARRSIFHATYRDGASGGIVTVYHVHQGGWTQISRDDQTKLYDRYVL

[7] = species on record: Homo sapiens; assay: To identify inhibition of the IFN signalling (Jak-Stat) pathway via expression of an eGFP reporter gene under the control of an IFN-stimulated response element (ISRE) containing MxA promoter.; format: functional; conditions: 30 µM
[8] = target: T4, Tyrosyl-tRNA synthetase, putative (Trypanosoma cruzi (strain CL Brener)) (UniProt Q4DSP6); assay: Trypanosoma cruzi tyrosyl tRNA synthetase (TcYRS) _High Tyrosine SOP; format: functional; conditions: 30 µM; also: in the data most compounds retested in dose-response had high values
T4 sequence (whole entry): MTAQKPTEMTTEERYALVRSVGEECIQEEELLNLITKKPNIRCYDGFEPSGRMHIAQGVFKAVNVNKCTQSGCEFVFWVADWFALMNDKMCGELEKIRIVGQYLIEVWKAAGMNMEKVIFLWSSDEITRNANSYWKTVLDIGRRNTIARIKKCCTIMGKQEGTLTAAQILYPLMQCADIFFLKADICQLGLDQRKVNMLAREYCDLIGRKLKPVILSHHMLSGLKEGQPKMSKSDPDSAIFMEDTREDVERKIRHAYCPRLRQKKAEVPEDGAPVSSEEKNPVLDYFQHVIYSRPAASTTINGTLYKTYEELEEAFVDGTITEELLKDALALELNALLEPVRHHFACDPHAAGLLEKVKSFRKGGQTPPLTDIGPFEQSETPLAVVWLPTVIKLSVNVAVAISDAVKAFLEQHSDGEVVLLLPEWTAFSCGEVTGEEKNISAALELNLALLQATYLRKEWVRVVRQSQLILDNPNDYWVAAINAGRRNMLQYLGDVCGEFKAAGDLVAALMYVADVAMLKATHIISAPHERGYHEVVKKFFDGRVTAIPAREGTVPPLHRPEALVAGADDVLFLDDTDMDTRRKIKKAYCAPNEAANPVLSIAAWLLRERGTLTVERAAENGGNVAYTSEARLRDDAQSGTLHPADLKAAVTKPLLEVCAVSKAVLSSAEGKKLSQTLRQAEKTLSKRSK

[9] = target: T4, Tyrosyl-tRNA synthetase, putative (Trypanosoma cruzi (strain CL Brener)); assay: Trypanosoma cruzi tyrosyl tRNA synthetase (TcYRS) SOP; format: functional; conditions: 30 µM
[10] = target: Chromo domain-containing protein 1 (Saccharomyces cerevisiae (strain ATCC 204508 / S288c) (Baker's yeast)) (UniProt P32657); assay: ScCHD-1 Enzyme Inhibition Assay; format: functional; conditions: 30 µM; also: in the data most compounds retested in dose-response had high values
Chromo domain-containing protein 1 (Saccharomyces cerevisiae (strain ATCC 204508 / S288c) (Baker's yeast)), sequence (P32657 whole entry, the tested form may be a part): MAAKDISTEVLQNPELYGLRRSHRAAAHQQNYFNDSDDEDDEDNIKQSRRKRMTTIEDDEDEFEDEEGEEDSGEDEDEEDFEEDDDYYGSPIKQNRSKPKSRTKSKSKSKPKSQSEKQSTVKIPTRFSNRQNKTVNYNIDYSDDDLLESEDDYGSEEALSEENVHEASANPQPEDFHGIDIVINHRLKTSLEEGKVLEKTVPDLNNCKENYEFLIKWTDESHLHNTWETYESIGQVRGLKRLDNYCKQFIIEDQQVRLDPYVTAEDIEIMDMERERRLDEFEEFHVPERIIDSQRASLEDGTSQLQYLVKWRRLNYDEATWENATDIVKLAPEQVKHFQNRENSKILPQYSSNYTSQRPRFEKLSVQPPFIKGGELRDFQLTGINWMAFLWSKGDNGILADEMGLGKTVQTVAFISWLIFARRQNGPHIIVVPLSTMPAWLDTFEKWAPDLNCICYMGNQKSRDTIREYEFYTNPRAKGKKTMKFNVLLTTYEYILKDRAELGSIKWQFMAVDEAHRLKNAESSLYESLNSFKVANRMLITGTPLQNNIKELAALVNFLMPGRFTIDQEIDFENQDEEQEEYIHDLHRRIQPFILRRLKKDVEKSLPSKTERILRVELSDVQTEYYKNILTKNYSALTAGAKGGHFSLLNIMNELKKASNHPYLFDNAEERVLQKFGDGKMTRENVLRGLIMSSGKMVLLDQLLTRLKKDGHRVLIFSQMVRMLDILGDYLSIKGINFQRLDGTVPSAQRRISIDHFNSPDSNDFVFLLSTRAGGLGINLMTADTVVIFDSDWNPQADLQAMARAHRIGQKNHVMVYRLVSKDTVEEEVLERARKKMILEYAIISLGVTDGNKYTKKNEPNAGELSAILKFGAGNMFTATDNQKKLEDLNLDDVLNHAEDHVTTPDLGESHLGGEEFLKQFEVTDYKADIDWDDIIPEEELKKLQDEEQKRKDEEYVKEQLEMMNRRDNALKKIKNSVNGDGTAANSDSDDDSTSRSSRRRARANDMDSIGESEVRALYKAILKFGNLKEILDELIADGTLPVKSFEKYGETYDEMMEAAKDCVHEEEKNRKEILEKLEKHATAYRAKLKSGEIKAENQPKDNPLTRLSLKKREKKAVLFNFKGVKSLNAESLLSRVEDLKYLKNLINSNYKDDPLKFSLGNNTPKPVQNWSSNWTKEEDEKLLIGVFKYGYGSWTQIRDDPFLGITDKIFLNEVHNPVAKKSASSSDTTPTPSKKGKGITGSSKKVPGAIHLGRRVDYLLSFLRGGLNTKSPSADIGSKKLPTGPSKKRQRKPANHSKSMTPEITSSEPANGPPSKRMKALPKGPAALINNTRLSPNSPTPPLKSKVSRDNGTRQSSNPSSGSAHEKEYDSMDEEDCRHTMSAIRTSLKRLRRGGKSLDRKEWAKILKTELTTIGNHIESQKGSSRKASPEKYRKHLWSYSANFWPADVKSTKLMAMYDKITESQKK

Sialic acid-binding Ig-like lectin 9 (Homo sapiens), sequence (Q9Y336 whole entry): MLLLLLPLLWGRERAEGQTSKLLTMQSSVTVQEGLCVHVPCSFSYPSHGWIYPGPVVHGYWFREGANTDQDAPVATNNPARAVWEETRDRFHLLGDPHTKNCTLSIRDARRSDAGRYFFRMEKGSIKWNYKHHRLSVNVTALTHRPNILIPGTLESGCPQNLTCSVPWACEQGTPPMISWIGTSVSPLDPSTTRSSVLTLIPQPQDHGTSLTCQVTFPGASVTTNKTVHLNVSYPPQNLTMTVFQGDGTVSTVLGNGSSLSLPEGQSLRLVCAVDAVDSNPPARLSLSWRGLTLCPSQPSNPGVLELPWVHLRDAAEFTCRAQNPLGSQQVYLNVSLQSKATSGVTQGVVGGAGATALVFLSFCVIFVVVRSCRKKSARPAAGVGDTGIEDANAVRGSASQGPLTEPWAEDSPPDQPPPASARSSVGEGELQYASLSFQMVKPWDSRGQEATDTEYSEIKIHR
Protein translocase subunit SecA (Escherichia coli (strain K12)), sequence (P10408 whole entry): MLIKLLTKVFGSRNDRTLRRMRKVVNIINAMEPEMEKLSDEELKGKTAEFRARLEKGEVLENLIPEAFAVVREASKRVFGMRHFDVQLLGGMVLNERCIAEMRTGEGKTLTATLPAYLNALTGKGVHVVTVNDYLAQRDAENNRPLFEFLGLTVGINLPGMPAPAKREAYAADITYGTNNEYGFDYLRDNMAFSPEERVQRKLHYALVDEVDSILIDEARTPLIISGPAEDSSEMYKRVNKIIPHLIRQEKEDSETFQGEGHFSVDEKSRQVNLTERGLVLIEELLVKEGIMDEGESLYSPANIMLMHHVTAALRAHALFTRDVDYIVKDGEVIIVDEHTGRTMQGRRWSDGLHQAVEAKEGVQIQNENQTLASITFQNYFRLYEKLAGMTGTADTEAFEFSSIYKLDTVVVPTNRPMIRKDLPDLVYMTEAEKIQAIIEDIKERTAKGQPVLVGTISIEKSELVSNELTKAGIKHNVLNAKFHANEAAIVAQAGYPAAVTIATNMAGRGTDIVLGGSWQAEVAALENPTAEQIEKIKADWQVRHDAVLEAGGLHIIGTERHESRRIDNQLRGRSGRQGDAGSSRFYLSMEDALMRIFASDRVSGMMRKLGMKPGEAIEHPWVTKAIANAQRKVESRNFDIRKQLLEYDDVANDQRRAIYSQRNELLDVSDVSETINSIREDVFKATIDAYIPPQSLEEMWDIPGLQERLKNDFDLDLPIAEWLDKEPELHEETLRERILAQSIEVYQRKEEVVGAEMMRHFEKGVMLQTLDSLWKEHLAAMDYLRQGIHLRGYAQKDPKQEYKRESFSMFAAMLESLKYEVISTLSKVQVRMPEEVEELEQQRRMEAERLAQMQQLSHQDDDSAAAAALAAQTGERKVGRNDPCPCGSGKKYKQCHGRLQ

| Compound | Percent Effect [1] [%] | Percent Effect [2] [%] | Percent Effect [3] [%] | Percent Effect [4] [%] | Percent Effect [5] [%] | Percent Effect [6] [%] | Percent Effect [7] [%] | Percent Effect [8] [%] | Percent Effect [9] [%] | Percent Effect [10] [%] |
| --- | --- | --- | --- | --- | --- | --- | --- | --- | --- | --- |
| Cc1cnc(N2CCC3(CCN(CC4CC4)C3=O)CC2)nc1 | -0.786 | 16.9 | -3.91 | -4.13 | 3.65 | 8.84 | 17.8 | 8.7 | 12.5 | -11.4 |
| Cc1nc(CN(C)C2CCN(Cc3ccc4ccccc4n3)C2)no1 (stereo not given) | 0.184 | -5.2 | -6.12 | 7.28 | -9.22 | 20.4 | 10.1 | 21.6 | 30.6 | -10.1 |
| Cc1nccc(CN2CC[C@H](Oc3cccc(F)c3)[C@@](C)(O)C2)n1 | -2.64 | 14.7 | 6.31 | -0.197 | 3.1 | 0.657 | 2.7 | 7.41 | 15 | -17.3 |
| O=C(c1ccc(OCC2CC2)nc1)N1CCCC(n2cncn2)C1 (stereo not given) | -1.42 | 10.3 | -4.65 | -3.1 | 7.79 | 9.13 | 19.1 | 5.26 | 13.2 | -4.21 |
| c1ccc(-n2ccc(CN3CCCC3Cn3cccn3)n2)cc1 (stereo not given) | -2.21 | -49.4 | 9.5 | -5.97 | -7.17 | 8.25 | 11.5 | 0 | -11.8 | 3.12 |
| COc1ccc(CN2CCC3(CC2)CCN(CC2CC2)C3=O)cc1 | -3.5 | 19.5 | 0.146 | -3.56 | 4.57 | 3.18 | 4.44 | 4.83 | 2.5 | -2.76 |
| COC(=O)NCc1cc2n(n1)CCCN(C(C)=O)C2 | -9.99 | 5.41 | -0.0271 | -3.98 | -2.45 | 7.19 | -0.185 | 4.79 | 12.2 | -3.29 |
| Cc1cc(C(=O)NC2CCc3nc(C)cn3C2)[nH]n1 (stereo not given) | -3.96 | 2.67 | 4.26 | -0.803 | 1.77 | 5.68 | 3.16 | 3.68 | 5.13 | -7.74 |
| Cc1cccc(CN2CCC3(CCN(c4ccccn4)C3)C2=O)c1 (stereo not given) | -2.21 | 16.9 | 0.691 | 3 | -0.913 | 14 | 11.4 | 10.6 | 12.5 | -5.26 |
| Cc1cccc(CN2C[C@@H]3COC[C@]3(CNC(=O)N3CCCC3)C2)n1 | -4.34 | -1.3 | 12.9 | -3.02 | -4.86 | 4.68 | 1.04 | 3.68 | 5.13 | 1.29 |
| Cc1cccc(CN2CCc3nnc(CO)n3CC2)n1 | -0.433 | 19.5 | -0.362 | 0 | 1.37 | 13 | 16.8 | 9.66 | 15 | -7.15 |
